Screens: PubChem, National Center for Advancing Translational Sciences (NCATS)
Only a selection was taken, and hits are over-represented in it overall.
Pf Dd2 growth: inhibitors of Plasmodium falciparum Dd2 growth | P. falciparum Dd2 growth, SYBR Green, 72 h | Potency, µM (series often up to 28.9 µM), usual class: inhibitors | 120,000 compounds, 4.3% hits; active = well fitted inhibition curve with a large enough effect; note: nearly all actives have a fitted effect of over 65% in size
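Readout: SYBR Green fluorescence, 485 nm excitation, 535 nm emission, after ~16 h lysis at 37C. Before that, Dd2-infected red cells (2.5% hematocrit) grew 72 h with compound, 29 uM top final concentration.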
Numbers stand for hits; . = inactive; [ ] = dose if it differs, or a comment.

SMILES	Pf Dd2 growth
COc1ccc(OCc2nc(C)c(CCO)c(=O)n2CC(=O)Nc2ccc(OC)c(OC)c2)cc1	.
COCCNC(=O)[C@@H]1C[C@H](Oc2cccnc2)CN1C(=O)c1ccccn1	.
COc1cccc(CNC(=O)C2CN(c3cccc(Cl)c3)C(=O)N2)c1 (stereo not given)	.
COc1ccc(-c2nc(C)c(C)cc2C#N)c2cccnc12	.
O=C(c1ccccn1)N1CCC(N2CCNC2=O)CC1	.
CCn1nc(CC(C)C)cc1C(=O)NC1CCCN(c2ncccn2)C1 (stereo not given)	.
O=C(COc1ccc(F)cc1)NCC(=O)N1CCCCCCNC(=O)CC1c1ccccc1 (stereo not given)	.
Cc1cc(C)n(CCc2nc3c4ccccc4nc(N4CCN(c5ccccc5F)CC4)n3n2)n1	.
Cc1ccc(C(=O)N2CCC(Oc3ccc(C(=O)N(C)C)cn3)CC2)cc1F	.
Cc1cccc(Cn2c(=O)n(Cc3ccccc3)c(=O)c3oc4ccccc4c32)c1	.
C[S+](=O)([O-])N1CC2(CCCCN2Cc2ccccn2)Cc2ccccc21 (stereo not given)	8.91µM
Cc1cnc(CC2CCN(C(=O)C3CC3)C2)n1C(C)C (stereo not given)	.
O=C(O)c1cc(-n2c(/C=C\c3ccc(F)cc3)nc3ccccc3c2=O)ccc1Cl	.
O=C(NCCc1cnc[nH]1)[C@@H]1C[C@H]2C(=O)NCCCCCCN(S(=O)(=O)c3ccccc3)[C@H]2C1	.
CCCc1noc(-c2cn(C3CCN(C(=O)c4ccc(OC)c(F)c4)CC3)nn2)n1	.
COc1cccc(NC(=O)CCC2CCN(C(=O)c3cnc(C)[nH]c3=O)CC2)c1	.
Cc1ccc(-n2nc3c(N4CCC(C(=O)NC(C)C)CC4)nnc(C)c3c2C)cc1	.[5.79 µM]
CN(Cc1ccoc1)C1CCc2nn(C)c(=O)n2CC1 (stereo not given)	.
O=C(CCCn1c(=O)[nH]c2ccc(Br)cc2c1=O)N1CCN(c2cccc(Cl)c2)CC1	.
COc1cccc(OCc2nc3c(n2Cc2ccccc2)C(=O)N(C)CCN3)c1	.
CC1(C(=O)NCCc2ccccc2)CCCCC(=O)N1 (stereo not given)	.
O=C(NCc1cccnc1)[C@@H]1C[C@@H](O)CN1C1CCN(C(=O)CN2CCCCCC2)CC1	.
COc1cccc(Nc2cc(CN3CCC(C)(NC(C)=O)CC3)cc(OC)c2)c1	.
CC(C)CCC(=O)N1CCC2(CC1)Nc1ccccc1NC2=O	.
O=C(NCc1ccc2c(c1)OCO2)c1cnc2c(c1)N(Cc1ccccc1)CCC2	.
SMILES	Pf Dd2 growth
CC(C)NC(=O)NC1CC2(CCN(C(=O)Cc3cnc[nH]3)CC2)c2ccccc21 (stereo not given)	.
CN1C(=O)c2cccn2CC1CNC(=O)c1[nH]nc2c1COc1ccccc1-2 (stereo not given)	8.9µM
O=C(O)CC1(CC(=O)N2CCN3C(=O)c4cc(-c5ccsc5)ccc4NC(=O)[C@@H]3C2)CCCC1	.
CC(C)(C(=O)O)c1cnc(N2C[C@@H](CO)[C@H](CO)C2)nc1N1CCOCC1	.
CC(=O)N1Cc2ccccc2CC2(CCN(Cc3ccncc3)C2)C1 (stereo not given)	.
CC(=O)Nc1cccc(C(=O)N2CCC(n3cc(-c4nc(-c5ccccc5)no4)nn3)C2)c1 (stereo not given)	4.5µM
Cc1ccc(-c2cn(C3CN(C(=O)C(C)CN4CCOCC4)C3)nn2)cc1 (stereo not given)	.
Cc1cccc(C(=O)N2CCC3(CC2)CC(c2ccccc2)C(=O)N3)c1 (stereo not given)	.
CCOCc1nc(C2CCCN(C(=O)COC)C2)no1 (stereo not given)	.
O=C1CSC2(C(=O)N(Cc3ccccc3F)c3ccccc32)N1c1cccc(C(F)(F)F)c1 (stereo not given)	7.1µM
CC(C)Oc1ccc(C(=O)N2CCC3(CC2)C(=O)N(C)c2ccccc23)cc1	8.9µM
Cc1noc(C)c1NC(=O)N[C@@H]1C[C@H](Cn2cc(-c3cccnc3)nn2)[C@@H](O)[C@H]1O	.
Cc1cccc(NC(=O)N2CCCC(Cn3cnc4cccnc43)C2)c1C (stereo not given)	.
O=C(Nc1ccccc1)N1CC2CC(C1)[C@H]1CCCC(=O)N1C2 (stereo not given in full)	.
Cc1ccc(-c2nn3c(C)nnc3c3ccccc23)cc1S(=O)(=O)NCCO	.
CCCCN(C(=O)C1CCC(CNS(=O)(=O)c2cccc3nsnc23)CC1)c1ccccc1 (stereo not given)	2.24µM
CC1=C[C@@H](CO)[C@H](C(C)C)C[C@H]1CC(=O)N1CCN(c2ccccn2)CC1	.
COCc1nc(-c2ccc(OC3CN(Cc4cccs4)C3)cc2)no1	.
CN(C)S(=O)(=O)c1ccc(C(=O)NCCSc2c(-c3ccc(Cl)cc3)[nH]c3ccccc23)cc1	8.9µM
O=C(CC1CCN(C(=O)C2CCC2)C1)NCc1ccccc1 (stereo not given)	.
Cc1nc(N2CCC(NC(=O)Cc3ccc(Cl)cc3)CC2)cc(C(F)(F)F)n1	.
O=C(Cc1cccn1-c1ccc(Cl)cc1)NC1CCCC1	.
CC(=O)c1ccc(NC(=O)c2cc(S(=O)(=O)N3CCCCCC3)cn2C)cc1	.
Cc1ccc(C(=O)NCCSc2c[nH]c3ccccc23)cc1C	.
COc1ccc(NC(=O)N(C)CC2CCOCC2)cc1Cl	.
SMILES	Pf Dd2 growth
COc1cc(=O)n2c(c1C(=O)Nc1ccc(C(F)(F)F)cc1)CCCC2	.
O=C(N[C@H]1C[C@@H]2C(=O)N[C@H]3CCN(C(=O)c4cccs4)[C@@H]3C(=O)N2C1)C1CCCC1	.
Cc1cc(C(=O)N2CCC(n3c(=O)[nH]c4ccccc43)CC2)ccc1Cl	.
O=C(Cc1ccccc1)N1CCC2(CCCCO2)CC1	.
CC(C)CN1C(=O)c2cccn2CC1CNC(=O)CC1CCCC1 (stereo not given)	.
O=C(Nc1ccc2c(N3CCCC3)ncnc2c1)c1ccccc1Cl	13µM
Cc1ccc(C2Cn3nnc(-c4noc(COc5ccc(F)cc5)n4)c3CO2)cc1 (stereo not given)	.
NC(=O)c1csc(S(=O)(=O)N2CCC(CO)(CN3CCCC3)CC2)c1	.
COCc1cc(CC2(NC3CCN(C(C)=O)CC3)COC2)no1	.
COCCCNC(=O)CCCN1C(=O)COc2ccc(C(=O)COc3cc(C)ccc3C)cc21	.
COc1ccc(S(=O)(=O)c2cn(C)c3cc(N4CCCCCC4)c(F)cc3c2=O)cc1	8.9µM
CCOC(=O)c1c(C)oc2nc(C)nc(NCC3CCN(Cc4ccc(C)cc4)CC3)c12	7.1µM
CNC(=O)[C@@H]1CN(C(=O)c2ccc(OC)c(F)c2)C[C@H]1COC	.
O=C(C[C@@H]1O[C@H](CNC(=O)Nc2ccccc2)[C@@H](O)[C@H]1O)NCCN1CCOCC1	.
CCc1nc(CN2CCCC(CO)(CC3CC3)C2)cs1 (stereo not given)	12.6µM
CN1c2cc(C(=O)N3CCN(c4ccccc4Cl)CC3)ccc2C(=O)N2CCCCC21 (stereo not given)	6.31µM
CC1=C(C(=O)Nc2cccnc2)C(c2ccccc2Cl)n2nc(-c3ccccc3)nc2N1 (stereo not given)	.
COc1ccc(-c2noc([C@@H](C)NC(=O)C3CCCC3)c2C(=O)O)cc1	.
COc1ccc(NC(=O)Cn2cccc2-c2nc(-c3ccc(F)cc3)no2)cc1Cl	11µM
CCCCOc1ccc(C(=O)N2CCC(Cc3nc(-c4cnccn4)no3)CC2)cc1	.
COC(=O)c1ccc(NC(=O)CC2Nc3cc(C)c(C)cc3NC2=O)cc1 (stereo not given)	4µM
O=C(NCc1ccc2c(c1)OCO2)C1CCc2sc(C(=O)N3CCCCCC3)cc2C1 (stereo not given)	.
